This passage reports growth results from PubChem BioAssay (NCI).

About 83,000 compounds went through this panel and 20% of them were active in at least one assay; those are over-represented in the sample as a whole.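 Treatment: one concentration, 48 hours, 96-well format. Scoring: percent growth, with anything below 10 considered active.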 Active and inactive are the calls of the source.

The experiment concerns HCT-15 colon. As to the kind of experiment: NCI-60 one-dose screen, 48 h (100 = growth as untreated, 0 = no growth, -100 = all killed). The following applies: 10 µM unless noted.
With `CC1CC(C)S(=O)(=O)C1` (stereo not drawn), the growth was 103% (inactive).

`Nc1c(Br)cc(O)c2c1C(=O)c1ccccc1C2=O`: the growth is 47.7% (inactive).

As for `NC(CO)(CO)c1ccccc1`, the growth was 97.2% (inactive).

In the case of `CC(C)N1CC(=O)N2CSCC2C1=O` (stereo not drawn), the growth is 105% (inactive).

With `CCNC(=O)OCCc1c2ccccc2nc2ccccc12`, the growth was 104% (inactive).

`CCN(CC)CCN1CNC(=S)NC1`: the growth was 106% (inactive).

Regarding `Oc1cc(O)c2c(c1)O[C@H](c1ccc(O)c(O)c1)[C@@H](O)C2`, the growth was 100% (inactive).

Consider `CN1CCN(C(=S)S)CC1`, for which the growth is 100% (inactive).

`O=c1[nH]c(=O)c2cc(Cl)cc(Cl)c2[nH]1`: the growth was 107% (inactive).

As for `CCOP(=O)(NC(c1ccccc1)c1ccccc1)OCC`, the growth is 117% (inactive).

As for `Cc1ccc2nc(N)nnc2c1`, the growth is 102% (inactive).

Consider `NC(=S)N/N=C/c1ccc(Cl)cc1`, for which the growth is 103% (inactive).

With `CC(=O)C1C(=O)C(=O)N(c2ccc(Cl)c(Cl)c2)C1=O` (stereo not drawn), the growth is 93.8% (inactive).

Consider `CN1CCCN(C(c2ccccc2)c2ccc(Cl)cc2)CC1` (stereo not drawn), for which the growth is 85.9% (inactive).

Regarding `c1ccc(-c2ccc3ccccc3c2)cc1`, the growth was 107% (inactive).

Take `CCOC(=O)C(C#N)=C1CCN(C)CC1`: the growth was 99.5% (inactive).

For `Ic1cccs1`, the growth was 109% (inactive).

For the molecule `O=C(O)c1cccc(-n2ncc(Cl)c(Cl)c2=O)c1`, the growth is 98.5% (inactive).

With `CCCCn1cnc2c(=O)[nH]cnc21`, the growth was 105% (inactive).

Take `CC(=O)N(C(C)=O)c1ccc(C)cc1`: the growth was 96% (inactive).

Turning to `CCNCC(C)(C)O`, the growth was 104% (inactive).

With `COc1cc(C(=O)NC(=S)NCc2ccncc2)cc(OC)c1OC`, the growth is 95.5% (inactive).

In the case of `CCOc1ccc(C(=O)NCC(C)C)cc1`, the growth is 103% (inactive).

`CCOC(=O)C(=O)CC(=O)c1ccccc1`: the growth was 102% (inactive).

Turning to `C=CCOc1ccc(Cl)cc1Cl`, the growth is 104% (inactive).

For the molecule `C#CCSc1nnnn1-c1ccccc1`, the growth was 54.1% (inactive).

As to `CCOC(=O)c1c(C)[nH]c(C)c1C=O`, the growth is 107% (inactive).

With `C/C(Cc1ccccc1)=N\O`, the growth was 96.9% (inactive).

As to `Nc1cc2ccccc2c(O)c1O`, the growth is 16% (inactive).

For the molecule `NNC(=O)N/N=C1\C(=O)N(c2nccs2)C(=O)C(=O)C1c1nc2ccccc2s1` (stereo not drawn), the growth was 116% (inactive).

As to `S=c1nc(-c2ccccn2)c(-c2ccccn2)n[nH]1`, the growth is 100% (inactive).

Take `Nc1nc(Cl)cc(Cl)n1`: the growth was 102% (inactive).

Regarding `CC1(C)C2CCC1(C)C1(C2)OCCS1` (stereo not drawn), the growth is 95.9% (inactive).

As for `CC(C)(N)CO[C@H]1C[C@H]2CC[C@@]1(C)C2(C)C`, the growth is 90.7% (inactive).

On to `COC(=O)c1ccc([N+](=O)[O-])c(C)c1`, for which the growth was 94.9% (inactive).

Take `CCCCCCCCCc1ccc(OC(C)=O)cc1`: the growth is 111% (inactive).

For the molecule `CC(C)=CCC[C@@H](C)[C@H]1CC[C@@]2(C)C3=C(CC[C@]12C)[C@@]1(C)CC[C@H](O)C(C)(C)[C@@H]1CC3`, the growth was 97.9% (inactive).

On to `CC(O)C(F)(F)C(F)(F)C(F)(F)F` (stereo not drawn), for which the growth was 88.2% (inactive).
